The structures appear in SMILES notation. Inconclusive results are not listed. The source made the active and inactive calls. Unless noted, calls follow the shape of the dose curve; as a rule, active = well fitted curve in the direction sought with a large enough effect; inconclusive = small, poorly fitted or top-dose-only effect, or another doubt; inactive = no such curve, though single readings can be large; an effect the other way counts as inactive or inconclusive.

Test [1] in a line: NS1 protein of Zika virus - qHTS assay to identify small molecule inhibitors in human HEK 293 cells (AID 1347053). Also: nearly all actives have a fitted effect of over 55% in size. Also: potency is read from the fitted curve at half-maximal effect. The essentials: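 Inhibition of NS1 expression was scored in HEK 293 cells given compound 1 h ahead of MR766 virus (MOI = 0.5). Following 24 h at 37 C, two anti-NS1 antibodies generated a TR-FRET signal, scaled between uninfected and infected controls.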
A short description of test [2]: qHTS of pediatric cancer cell lines to identify multiple opportunities for drug repurposing: Primary screen for TC32 cells (AID 1347089). Also: nearly all actives have a fitted effect of over 60% in size. Also: potency is read from the fitted curve at half-maximal effect. In a few lines:
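Measured quantity: luminescence from CellTiter-Glo, reflecting metabolically active TC32 cells following 48 h of compound. Curves came straight from multi-point titrations, with 8 or 11 points in primary and 11 in confirmatory screening.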
A general note: In qHTS, concentration-response curves come from the screen itself.

Test [3] in a line: qHTS of pediatric cancer cell lines to identify multiple opportunities for drug repurposing: Primary screen for DAOY cells (AID 1347090). Also: nearly all actives have a fitted effect of over 55% in size. Also: potency is read from the fitted curve at half-maximal effect. The essentials: (§1)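 Cell viability, CellTiter-Glo luminescence; 500-1,000 cells/well, 8- or 11-point titration, 48 h compound exposure at 37 degrees C, 5% CO2. Controls: DMSO neutral, bortezomib 2.3 µM final as positive.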
Test [4] in a line: qHTS of pediatric cancer cell lines to identify multiple opportunities for drug repurposing: Primary screen for A673 cells (AID 1347092). Also: nearly all actives have a fitted effect of over 45% in size. Also: potency is read from the fitted curve at half-maximal effect. The essentials: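 Cells are plated, rested 5 h, dosed by pintool, incubated 48 h, then lysed with CellTiter-Glo and read by luminescence. DMSO is the neutral control; bortezomib at 2.3 uM final is the positive control.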
A short description of test [5]: qHTS of pediatric cancer cell lines to identify multiple opportunities for drug repurposing: Primary screen for SK-N-MC cells (AID 1347093). Also: potency is read from the fitted curve at half-maximal effect. In a few lines:
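Metabolically active cells were quantified by ATP-dependent luminescence (CellTiter-Glo, 15 min at room temperature) following 48 h treatment. Cells had been plated at 500-1,000 per well and settled for 5 h beforehand.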

Test [6] in a line: qHTS of pediatric cancer cell lines to identify multiple opportunities for drug repurposing: Primary screen for BT-37 cells (AID 1347094). Also: potency is read from the fitted curve at half-maximal effect. The essentials:
(§2)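 500-1,000 cells/well; 5 h pre-incubation 37 °C/5% CO2; compound pinned; 48 h; CellTiter-Glo, 15 min RT; luminescence. MIPE 11-pt from 0.78 nM, NPC 8-pt from 0.59 nM final. Bortezomib 2.3 µM final as positive control.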

Test [7] is described as follows: qHTS of pediatric cancer cell lines to identify multiple opportunities for drug repurposing: Primary screen for NB-EBc1 cells (AID 1347095). Also: potency is read from the fitted curve at half-maximal effect. The essentials:
as §2

Test [8] in a line: qHTS of pediatric cancer cell lines to identify multiple opportunities for drug repurposing: Primary screen for U-2 OS cells (AID 1347096). Also: nearly all actives have a fitted effect of over 50% in size. Also: potency is read from the fitted curve at half-maximal effect. The essentials:
(§3)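 Cells (500-1,000/well) rested 5 h, then received compounds for 48 h; metabolically active cells were measured by CellTiter-Glo luminescence. Final concentrations spanned up to 46 µM (MIPE, 11-point) or 0.59 nM-46 µM (NPC, 8-point) in primary screens, 11-point in follow-ups.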

Test [9] can be described thus: qHTS of pediatric cancer cell lines to identify multiple opportunities for drug repurposing: Primary screen for Saos-2 cells (AID 1347097). Also: nearly all actives have a fitted effect of over 40% in size. Also: potency is read from the fitted curve at half-maximal effect. In a few lines:
as §2

The nature of test [10]: qHTS of pediatric cancer cell lines to identify multiple opportunities for drug repurposing: Primary screen for SK-N-SH cells (AID 1347098). Also: nearly all actives have a fitted effect of over 65% in size. Also: potency is read from the fitted curve at half-maximal effect. The essentials: as §3
A short description of test [11]: qHTS of pediatric cancer cell lines to identify multiple opportunities for drug repurposing: Primary screen for LAN-5 cells (AID 1347100). Also: potency is read from the fitted curve at half-maximal effect. In a few lines:
as §3

The nature of test [12]: qHTS of pediatric cancer cell lines to identify multiple opportunities for drug repurposing: Primary screen for BT-12 cells (AID 1347101). Also: nearly all actives have a fitted effect of over 25% in size. Also: potency is read from the fitted curve at half-maximal effect. The essentials:
as §3

A short description of test [13]: qHTS of pediatric cancer cell lines to identify multiple opportunities for drug repurposing: Primary screen for Rh18 cells (AID 1347102). Also: nearly all actives have a fitted effect of over 65% in size. Also: potency is read from the fitted curve at half-maximal effect. In a few lines: as §3
Test [14] can be described thus: qHTS of pediatric cancer cell lines to identify multiple opportunities for drug repurposing: Primary screen for SJ-GBM2 cells (AID 1347091). Also: potency is read from the fitted curve at half-maximal effect. The essentials:
as §1

The nature of test [15]: qHTS of pediatric cancer cell lines to identify multiple opportunities for drug repurposing: Primary screen for NB1643 cells (AID 1347099). Also: nearly all actives have a fitted effect of over 50% in size. Also: potency is read from the fitted curve at half-maximal effect. The essentials: as §2
Test [16] addresses T1, Tyrosine-protein phosphatase non-receptor type substrate 1 (Homo sapiens) + Leukocyte surface antigen CD47 (Homo sapiens) (UniProt P78324+Q08722). Briefly: CD47-SIRPalpha protein protein interaction - LANCE assay qHTS validation (AID 1347057; active = well fitted curve in the direction sought with a large enough effect in the signal ratio, with a control signal flat, not every such curve was filed as active; the % refers to the signal ratio; also: series mostly up to about 38 µM). In a few lines:
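First, His-tagged CD47 and Eu-labelled anti-His antibody met the compound for 30 min; next, site-specifically biotinylated SIRPalpha was added for 30 min; finally streptavidin-APC was added before reading the TR-FRET ratio.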
In general terms: In TR-FRET formats the signal depends on donor and acceptor labels being close together.

In test [17] the target is T1, Tyrosine-protein phosphatase non-receptor type substrate 1 (Homo sapiens) + Leukocyte surface antigen CD47 (Homo sapiens). Briefly: CD47-SIRPalpha protein protein interaction - HTRF assay qHTS validation (AID 1347058; active = well fitted curve in the direction sought with a large enough effect in the signal ratio, not every such curve was filed as active; the % refers to the signal ratio;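 also: recombinant soluble extracellular CD47 with His tag and biotinylated SIRPalpha domains; series mostly up to about 38 µM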). The essentials:
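TR-FRET read (Ch1/Ch2 ratio) of soluble extracellular CD47 and Avi-biotinylated SIRPalpha domains in PBS pH 7.4 with 0.05% IGEPAL; 7-point compound titration. Sequential 30 min room-temperature steps; non-biotinylated SIRPalpha as control inhibitor.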

The target is the same in test [18]. The experiment in a line: CD47-SIRPalpha protein protein interaction - Alpha assay qHTS validation (AID 1347059).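 Also: bead proximity luminescence from CD47 binding SIRPalpha after compound preincubation with SIRPalpha.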 The essentials: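 Binding is measured by AlphaScreen proximity: Ni-NTA acceptor beads capture His-CD47, streptavidin donor beads capture biotin-SIRPalpha. Each of three additions (SIRPalpha with compound, CD47, beads) incubates 30 min at room temperature protected from light.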

Test [19] addresses Parathyroid hormone/parathyroid hormone-related peptide receptor (Homo sapiens) (UniProt Q03431). The experiment in a line: qHTS for PTHR1 Agonists: Optimization Screen against the NCGC LOPAC library (AID 1347079).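 Also: GloSensor cAMP luminescence in HEK-293 GP2 cells expressing human PTHR1 with IBMX.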 In a few lines: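 Agonist readout: GloSensor cAMP luminescence, read after 15 min at room temperature. HEK-293-derived GP2 line carries PTHR1; compounds tested as a titration for 1 hr at 37C in presence of IBMX. M-PTH (1-15) served as control.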

T1 sequence (P78324 whole entry, looked up): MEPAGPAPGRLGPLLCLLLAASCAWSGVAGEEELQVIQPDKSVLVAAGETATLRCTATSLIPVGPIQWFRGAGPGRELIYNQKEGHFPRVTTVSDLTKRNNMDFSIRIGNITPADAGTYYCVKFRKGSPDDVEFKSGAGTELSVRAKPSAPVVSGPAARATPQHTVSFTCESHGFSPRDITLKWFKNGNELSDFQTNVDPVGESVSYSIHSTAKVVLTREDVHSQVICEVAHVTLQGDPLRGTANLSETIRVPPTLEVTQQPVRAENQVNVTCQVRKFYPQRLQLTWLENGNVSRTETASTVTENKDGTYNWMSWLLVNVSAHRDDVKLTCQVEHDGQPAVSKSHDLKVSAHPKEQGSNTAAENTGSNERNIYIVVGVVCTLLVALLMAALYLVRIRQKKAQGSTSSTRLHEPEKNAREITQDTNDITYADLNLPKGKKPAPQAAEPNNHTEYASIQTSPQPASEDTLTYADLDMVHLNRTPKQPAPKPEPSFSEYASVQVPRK
T1 sequence (Q08722 whole entry, looked up): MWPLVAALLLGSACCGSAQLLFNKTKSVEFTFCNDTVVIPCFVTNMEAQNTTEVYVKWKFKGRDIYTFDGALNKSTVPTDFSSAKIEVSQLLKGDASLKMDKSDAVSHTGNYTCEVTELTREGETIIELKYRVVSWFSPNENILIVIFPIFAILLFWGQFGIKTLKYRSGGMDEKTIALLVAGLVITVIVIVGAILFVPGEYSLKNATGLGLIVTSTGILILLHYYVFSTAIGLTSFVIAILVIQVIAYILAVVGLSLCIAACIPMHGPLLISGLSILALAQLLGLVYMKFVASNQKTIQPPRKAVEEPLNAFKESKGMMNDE
Sequence of Parathyroid hormone/parathyroid hormone-related peptide receptor (Homo sapiens) (Q03431 whole entry, looked up): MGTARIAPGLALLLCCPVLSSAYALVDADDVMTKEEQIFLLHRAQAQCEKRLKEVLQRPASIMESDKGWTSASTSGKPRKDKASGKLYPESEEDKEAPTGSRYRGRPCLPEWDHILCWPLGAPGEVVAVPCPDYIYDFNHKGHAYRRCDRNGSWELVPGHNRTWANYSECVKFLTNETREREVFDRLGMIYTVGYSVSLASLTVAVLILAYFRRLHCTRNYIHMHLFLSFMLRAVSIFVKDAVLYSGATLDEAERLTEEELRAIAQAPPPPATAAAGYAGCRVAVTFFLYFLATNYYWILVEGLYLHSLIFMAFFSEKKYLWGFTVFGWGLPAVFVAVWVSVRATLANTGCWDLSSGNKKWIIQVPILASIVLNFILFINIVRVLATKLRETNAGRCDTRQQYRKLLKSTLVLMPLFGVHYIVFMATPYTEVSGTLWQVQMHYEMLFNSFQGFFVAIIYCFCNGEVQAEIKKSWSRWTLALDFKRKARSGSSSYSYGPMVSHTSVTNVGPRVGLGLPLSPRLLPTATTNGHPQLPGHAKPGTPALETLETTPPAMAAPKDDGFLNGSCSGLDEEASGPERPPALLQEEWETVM

Turning to `CC(C(=O)O)c1ccc(C(=O)c2ccccc2)s1` (configuration not stated), the Potency entry in [1], in test [2], in test [3], in test [4], in test [5] and in test [6] was “inactive” throughout. The Potency entry in [7], in test [8], in test [9], in test [10], in [11] and in test [12] was “inactive” each time. The Potency result in test [13] is “inactive”.
For the compound `CCCCC1C(=O)N(c2ccccc2)N(c2ccc(O)cc2)C1=O` (configuration not stated), the Potency in test [1] was 3.98 µM (active); in [3], 5.31 µM (active); in test [14] it was 10.6 µM (active); in test [4], 10.6 µM (active); in [5], 2.66 µM (active); in test [7], 2.99 µM (active). In addition, the Potency in [9] is 16.8 µM (active); in test [15] it was 6.68 µM (active); in [11] it was 5.96 µM (active); in test [12], 5.5 µM (active); in test [13], 8.41 µM (active).
As to `COC(=O)C1=C(C)NC(C)=C(C(=O)OCC(C)C)C1c1ccccc1[N+](=O)[O-]` (configuration not stated), the Potency result in test [1], in test [2], in test [3], in test [14] and in test [9] was “inactive” in each case.
As to `CC(N)C(=O)OC(C)(C)Cc1ccc(Cl)cc1` (configuration not stated), the Potency result in test [16], in test [18], in test [19], in test [2], in test [3] and in [14] was “inactive” throughout. The Potency entry in test [4], in [5], in test [6], in test [7], in [8] and in test [9] was “inactive” each time. The Potency entry in test [10], in [11], in test [12] and in test [13] was “inactive” in each case. Further, the result in [17] was inactive.
Consider `Nc1ccc([N+](=O)[O-])cc1O`, for which the Potency result in [1], in test [8], in test [10] and in test [13] was “inactive” in each case. For the same compound, the Potency was 0.001 µM (active) in test [3], 0.001 µM (active) in test [4], 0.001 µM (active) in [5] and 15.4 µM (active) in [7].
`CC(C)(NS(=O)(=O)c1ccc(Oc2ccc(F)cc2)cc1)C(=O)NO`: the Potency entry in [16] and in [18] was “inactive” in each case. Besides, in test [17], the outcome was inactive.
As for `Cc1c(C(=O)O)c(O)cc2c1C(=O)c1c(O)c([C@@H]3O[C@H](CO)[C@@H](O)[C@H](O)[C@H]3O)c(O)c(O)c1C2=O`, the Potency entry in test [1], in [2], in test [3], in test [4], in test [8] and in test [10] was “inactive” in each case. In addition, the Potency result in test [15] was “inactive”.
Regarding `O=c1[nH]c2ccccc2n1CCCN1CCN(C(c2ccccc2)c2ccccc2)CC1`, the Potency result in test [1], in test [2], in test [3], in test [7] and in test [8] was “inactive” throughout. In test [10], the Potency was 24.4 µM (active).
Regarding `NC(=O)C(=O)O`, the Potency entry in [16], in test [18] and in [19] was “inactive” throughout. Also, in test [17], the outcome was inactive.
Turning to `COc1ccc(C(=O)/C(Cc2cc(OC)c(OC)c(OC)c2)=C(\C(=O)O)c2ccc3c(c2)OCO3)cc1`, the Potency entry in test [16] and in test [18] was “inactive” each time.
Regarding `CCCCN(CC)c1nc(C)nc2c1c(C)cn2-c1c(C)cc(C)cc1C`, the Potency entry in test [16] and in test [18] was “inactive” throughout.
In the case of `Cc1cc2c(cc1Cl)N(C(=O)Nc1ccc(Oc3cccnc3C)nc1)CC2`, the Potency entry in test [16], in [18] and in test [19] was “inactive” each time. The outcome in test [17] was inactive.
As for `CN(C)C(N)=NCCC[C@H](N)C(=O)O`, the Potency entry in [16], in test [18] and in test [19] was “inactive” throughout. Besides, the outcome in test [17] was inactive.
As for `Cc1cc(NC2CCCCC2)nc(-n2nc(C)cc2C)n1`, the Potency entry in test [16], in test [18] and in [19] was “inactive” throughout. For the same compound, in test [17], the result was inactive.
In the case of `CCCC(=O)OC[C@@H](OC(=O)CCC)[C@@H](OC(=O)CCC)[C@H](Cn1c2nc(=O)[nH]c(=O)c-2nc2cc(C)c(C)cc21)OC(=O)CCC`, the Potency result in [1], in test [2], in test [3], in [14], in test [8] and in [10] was “inactive” in each case. For the same compound, the Potency entry in test [15] was “inactive”. Besides, in test [12], the Potency was 27.6 µM (active).
Turning to `Nc1ccn([C@H]2O[C@H](CO)[C@@H](O)C2(F)F)c(=O)n1`, the Potency result in [16] and in [18] was “inactive” in each case. The outcome in test [17] was inactive.
Regarding `CN(C)c1ccc(C(=C2C=CC(=[N+](C)C)C=C2)c2ccccc2)cc1`, the Potency in [2] is 0.105 µM (active); in test [3] it was 0.106 µM (active); in [4], 0.0422 µM (active); in test [5], 0.0531 µM (active); in test [6], 0.0978 µM (active); in test [8], 1.33 µM (active). The Potency in test [9] was 0.0531 µM (active); in test [10], 1.09 µM (active); in test [15] it was 0.133 µM (active); in test [12], 0.174 µM (active); in test [13] it was 0.075 µM (active).
On to `Ic1ccc(N2CCN(Cc3c[nH]c4ncccc34)CC2)cc1`, for which, in [19], the Potency entry was “inactive”.
`CCCCCCCCCCCC(=O)[O][Sn]([CH2]CCC)([CH2]CCC)[O]C(=O)CCCCCCCCCCC`: the Potency result in test [2], in test [3], in test [14], in test [4], in test [5] and in [6] was “inactive” throughout. The Potency entry in test [7], in [8], in test [9], in test [10], in [11] and in [12] was “inactive” throughout. The Potency entry in [13] is “inactive”.
`NCCO`: the Potency result in [2], in [3], in test [14], in [4], in test [5] and in test [6] was “inactive” in each case. Besides, the Potency entry in [7], in [8], in test [11], in test [12] and in test [13] was “inactive” in each case.
With `Oc1c(Br)cc(Br)c2cccnc12`, the Potency entry in [2] and in test [8] was “inactive” each time. In addition, the Potency is 16.8 µM (active) in test [3]; 11.9 µM (active) in test [14]; 3.35 µM (active) in test [4]; 10.6 µM (active) in test [5]; 10.6 µM (active) in [7]; 11.9 µM (active) in [9]. Moreover, in [12], the Potency was 27.6 µM (active).
On to `CO[C@@]1(NC(=O)Cc2cccs2)C(=O)N2C(C(=O)O)=C(COC(N)=O)CS[C@@H]21`, for which the Potency entry in [2], in test [3], in test [14], in test [4], in test [5] and in [6] was “inactive” in each case. The Potency result in test [7], in test [8], in [9], in [10], in test [11] and in test [12] was “inactive” throughout. In [13], the Potency entry is “inactive”.
Take `N#C/C(=C\c1ccc(O)c(O)c1)C(=O)NCCCc1ccccc1`: the Potency entry in [19] was “inactive”.
With `COc1ccc(/C=C2\COc3ccc(C)cc3C2=O)cc1O`, the Potency result in test [16] and in test [18] was “inactive” throughout.

For the origin of these results see PubChem BioAssay (NCATS).
